Data on 120 compounds can be found in PubChem BioAssay (NCATS).

This experiment addresses Calcium and integrin-binding protein 1 (Homo sapiens) (UniProt Q99828). Description: Primary qHTS for Identification of Calcium Integrin Binding Protein 1 (CIB1) Competitor (AID 1508620). Note: top concentration of the series differs between compounds. In outline: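 Fluorescence polarization competition: GST-tagged CIB1 (1 uM final) preincubated with compound 15 min at room temperature, then FITC-labelled alphaIIb peptide (100 nM final) added. After 15 min at room temperature, polarization read at Ex 480/Em 540.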

Each structure is given as a SMILES string. Results filed as inconclusive are left out. Entries that show only a call come without a potency. Activity calls are given as the source filed them. Calls come from the whole dose curve; as a rule, active = well fitted inhibition curve with a large enough effect; inconclusive = small, poorly fitted or top-dose-only effect; inactive = flat fitted curve, though single readings scatter.

Sequence of Calcium and integrin-binding protein 1 (Homo sapiens) (Q99828 whole entry, looked up): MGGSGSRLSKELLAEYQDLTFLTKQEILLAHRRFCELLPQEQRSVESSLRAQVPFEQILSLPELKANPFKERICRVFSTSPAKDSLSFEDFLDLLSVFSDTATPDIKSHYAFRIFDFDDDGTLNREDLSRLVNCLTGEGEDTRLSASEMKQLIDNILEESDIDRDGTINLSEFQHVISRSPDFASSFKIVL

For the compound `O=c1c2ccccc2nc2sc(Nc3cccc(Cl)c3)nn12`, the Potency entry is “inactive”. With `CC(=O)Nc1ccccc1NC(=O)c1cnn2c(C)cc(C)nc12` the entry was “inactive”; with `CN1CCN(c2cccc(CNc3nn4c(=O)c5ccccc5nc4s3)c2)CC1`, “inactive”.

Take `Cc1cc(C)cc(Cn2ncc3c4sc(C)cc4n(C)c3c2=O)c1`: the Potency result was “inactive”. With `Cc1ccc(NS(=O)(=O)c2ccc(-c3ccccc3)cc2)cc1C` the entry was “inactive”; with `O=C(O)c1cccnc1SC1=NS(=O)(=O)c2ccccc21`, “inactive”. With `Cc1cc(C)nc(NC(=C(C#N)C#N)N2CCN(c3cccc(C(F)(F)F)c3)CC2)c1` the entry was “inactive”. In the case of `Cc1ccc(CNc2ncnc3ccc(-c4ccc5c(c4)OCO5)cc23)s1` it was “inactive”. `O=C1CCCC2=C1C(c1ccc(F)cc1)N=C(Nc1nc3ccccc3o1)N2` (stereo not given): the Potency result is “inactive”. In the case of `COc1cccc(CCN2C(=O)c3ccccc3NC2c2ccc(OC)c(COc3c(C)cc(NC(C)=O)cc3C)c2)c1` (stereo not given) it was “inactive”; in that of `N#Cc1c(-c2ccccc2C(F)(F)F)nc2ccccc2c1NCc1ccc(-c2ccnc(C(F)(F)F)c2)cc1`, “inactive”; in that of `COc1ccc(-c2ccc3nnc(-c4ccccc4OC)n3n2)cc1OC`, “inactive”. In the case of `Cc1cn([C@H]2C[C@H](N[S+](=O)([O-])Cc3ccc(Cl)cc3)[C@@H](CO)O2)c(=O)[nH]c1=O` it was “inactive”. In the case of `O=C(Cc1ccc(Cl)c(Cl)c1)Nc1ccc(S(=O)(=O)O)cc1` it was “inactive”; in that of `COc1ccc(C2=Nn3c(nnc3-c3ccc(OC)cc3OC)SC2)c(OC)c1`, “inactive”. Take `CC(=O)Nc1sc2c(c1-c1ccc(OC(F)(F)F)cc1)CCNC2`: the Potency entry is “inactive”.

Consider `CCCCN(C)C(=O)Cn1nc(-c2ccc(F)cc2)ccc1=O`, for which the Potency entry was “inactive”. In the case of `O=C(NC1CCCc2c1cnn2-c1ccc(F)cc1F)c1cccc(=O)[nH]1` (stereo not given) it was “inactive”. Turning to `N#Cc1ccc(OC2=NS(=O)(=O)c3ccccc32)cc1`, the Potency entry was “inactive”. With `Cc1ccc(-c2ccc(=O)n(CCNC(C)c3ccco3)n2)cc1` (stereo not given) the entry was “inactive”; with `c1ccc(CNCc2nnc(-c3cc4ccccc4[nH]3)s2)cc1`, “inactive”.

Regarding `Cc1ccnc(NC(=S)N2CCN(c3ccc(C(F)(F)F)cc3[N+](=O)[O-])CC2)c1`, the Potency entry was “inactive”. In the case of `N#Cc1nc(Nc2cccc([N+](=O)[O-])c2)nc(NC2CCCC2)n1` it was “inactive”; in that of `O=C1Nc2ccccc2/C1=C\c1ccc(O)cc1`, “inactive”; in that of `CN(C)CC(=O)NC1CCCc2c1cnn2-c1ccc(F)cc1F` (stereo not given), “inactive”.

As for `CN(C)CCNc1ncnc2ccc(-c3ccc4c(c3)OCO4)cc12`, the Potency entry was “inactive”. In the case of `O=C(Nc1ccccc1)OCc1c(-c2ccccc2)no[n+]1[O-]` it was “inactive”. With `NC(=O)C1CCN(c2nc(-c3ccc(Cl)cc3)cs2)CC1` the entry was “inactive”; with `CCCCN(C)C(=O)Cn1nc(-c2ccc(Cl)cc2)ccc1=O`, “inactive”; with `O=C(O)c1ccc(O)c2ncc(N3CCCCC3)cc12`, “inactive”. On to `O=C(Nc1ccc(F)c(C(F)(F)F)c1)Nc1nc(-c2ccncc2)cs1`, for which the Potency result is “inactive”.

For the compound `COc1cccc(-c2nc3cc(NC(=O)c4ccc(C)c([N+](=O)[O-])c4)ccc3o2)c1`, the Potency result is “inactive”.

For `COc1ccc(CNc2ccc(N3CCN(C(C)=O)CC3)cc2)cc1OC`, the Potency result is “inactive”. With `O=C(O)C1C2C(=O)N(c3ccccc3)C[C@@]23C=C[C@@H]1O3` (stereo not given in full) the entry was “inactive”; with `O=C(O)c1ccc(O)c2ncc(N3CCCN(CCCc4ccncc4)CC3)cc12`, “inactive”; with `FC(F)(F)c1ccccc1-c1nc(NCc2ccc(Br)cc2)c2ccccc2n1`, “inactive”. In the case of `CCC(=O)C1CCCN(C(=O)CC(c2ccc3c(c2)OCO3)c2c(O)cc(OC)cc2OC)C1` (stereo not given) it was “inactive”.

Regarding `Cc1ccc(NS(=O)(=O)c2cc3c(cc2N2CCC2)NC(=O)CC3)cc1C`, the Potency entry is “inactive”.

Consider `Cc1ccc(N[S+](=O)([O-])c2cc3c(cc2CCc2ccccc2)NC(=O)CO3)cc1C`, for which the Potency result was “inactive”. With `Cc1ccc(CNc2ncnc3ccc(-c4oc(-c5ccccc5)nc4C)cc23)o1` the entry was “inactive”; with `O=[S+]([O-])(c1ccc2c(c1)OCCO2)N1CCN([S+](=O)([O-])c2c(F)cc(F)cc2Br)CC1`, “inactive”.

As for `COCCCc1cc(F)c(S(=O)(=O)N2CCN(S(=O)(=O)c3ccc4c(c3)OCCO4)CC2)cc1F`, the Potency entry is “inactive”.

Consider `COc1ccc(NC(=O)c2[nH]c(C)c(C(C)=O)c2C)cc1S(=O)(=O)Nc1cccc(C#N)c1`, for which the Potency entry was “inactive”. With `CCOc1ccc(CCNC(=O)c2cc3ccccc3n2Cc2cc(C)cc(C)n2)cc1OCC` the entry was “inactive”; with `Cc1cc(C)n2ncc(C(=O)Nc3ccccc3)c2n1`, “inactive”. Consider `Cc1ccc(-c2ccc(=O)n(CCN)n2)cc1`, for which the Potency result was “inactive”. `O=C(CSc1ncnc2sc3c(c12)CCCCC3)NCc1ccco1`: the Potency entry was “inactive”.

For `CC(C)(C)OC(=O)Cc1nnc(CNC(=O)c2ccccc2)s1`, the Potency entry is “inactive”. With `O=S(=O)(c1ccc2c(c1)OCCO2)N1CCN(S(=O)(=O)c2ccc(Cl)cc2F)CC1` the entry was “inactive”. In the case of `O=C(O)c1ccc(-c2cccc(-c3nn4c(=O)cc(N5CCNCC5)nc4s3)c2)cc1` it was “inactive”; in that of `Cc1ccc(S(=O)(=O)NC(N)=NCCC[C@@H](NC(=O)CNC(=O)c2ccccc2)C(=O)Nc2cc(C(F)(F)F)ccc2Cl)cc1`, “inactive”; in that of `Cc1cc(C)nc(NC(=S)N2CCN(c3ccc(F)c(Cl)c3)CC2)c1`, “inactive”. `O=S(=O)(NC1CCN(S(=O)(=O)c2c(F)cccc2F)C1)c1ccc2c(c1)OCCO2` (stereo not given): the Potency entry is “inactive”.

As to `O=C1c2ccccc2C(=O)N1c1cccc2ncccc12`, the Potency result was “inactive”. With `CCOC(=O)Nc1sc2c(c1C(N)=O)CCCC2` the entry was “inactive”; with `O=C(/C=C/c1ccc(F)cc1)Nc1cccc([S+](=O)([O-])Nc2ccccc2F)c1`, “inactive”.

For `COc1ccc(S(=O)(=O)N2CCN(S(=O)(=O)c3c(F)cccc3F)CC2)cc1`, the Potency entry is “inactive”. In the case of `Cn1ccc2cc(-c3ccc4ncnc(NCc5ccc6c(c5)OCO6)c4c3)ccc21` it was “inactive”.

In the case of `O=C(NCc1ccccc1)Nc1nnc(-c2ccncc2)s1`, the Potency result was “inactive”.

Take `CN(CCC1CCCO1)c1ncnc2ccc(-c3ccc4c(c3)OCO4)cc12` (stereo not given): the Potency result was “inactive”. For the compound `O=C(O)c1ccc2c(c1)C(=O)N([C@@H](C(=O)O)C(c1ccccc1)c1ccccc1)C2=O`, the Potency result is “inactive”. With `O=C(CCc1ccccc1)Nc1cccc([S+](=O)([O-])Nc2ccccc2F)c1` the entry was “inactive”; with `Oc1c(CN2CCCCC2)cc(COCc2ccccc2)c2cccnc12`, “inactive”; with `Cc1cc(NS(=O)(=O)CCNC(=O)Cc2ccc(Cl)c(Cl)c2)no1`, “inactive”. With `COc1cccc(CNc2ccc(S(=O)(=O)Nc3nccs3)cc2)c1` the entry was “inactive”; with `Brc1ccc(-c2csc(N3CCNCC3)n2)cc1`, “inactive”.

For `Cc1ccnc(C(=S)N2CCN(c3cccc(C(F)(F)F)c3)CC2)c1`, the Potency entry is “inactive”. In the case of `CCOc1ccc(CCNC(=O)c2cc3sccc3n2Cc2ccccc2)cc1OCC`, the Potency result was “inactive”. Take `N#Cc1c(-c2ccc(F)cc2)no[n+]1[O-]`: the Potency result was “inactive”.

`O=S(=O)(c1ccc2c(c1)OCCO2)N1CCN(S(=O)(=O)c2ccccc2F)CC1`: the Potency entry is “inactive”.

On to `O=C(Nc1ccc(Cl)c(Cl)c1)Nc1nnc(-c2ccc(F)cc2)s1`, for which the Potency result was “inactive”. On to `Cc1cc(C)nc(NC(=S)N2CCN(c3ccc4nccn4c3)CC2)c1`, for which the Potency result is “inactive”. With `Cn1c2cc(C=O)sc2c2cnn(Cc3ccccc3F)c(=O)c21` the entry was “inactive”; with `O=C(Nc1ccc(Cl)cc1)Nc1nnc(-c2ccncc2)s1`, “inactive”.

In the case of `Cc1ccsc1CN(C)c1ncnc2ccc(-c3ccc4c(c3)OCO4)cc12`, the Potency result was “inactive”. With `CCOC(=O)C1CCN(C(=O)C(C)(C)NC(=O)Nc2ccc([N+](=O)[O-])cc2)CC1` the entry was “inactive”. As for `Cc1ccc(-c2ccc(=O)n(CC(=O)NCc3ncc[nH]3)n2)cc1`, the Potency entry is “inactive”. In the case of `c1csc(CCNc2ncnc3ccc(-c4ccc5c(c4)OCO5)cc23)c1` it was “inactive”; in that of `COc1cccc(CNc2ccc(S(=O)(=O)Nc3cccc4ccncc34)cc2)c1O`, “inactive”. In the case of `CCOC(=O)c1c(CNCc2ccccc2F)c2sc(C)cc2n1C`, the Potency entry is “inactive”. With `Cc1ccc2nc3sc(C(=O)N4CCN(C5CCN(C)CC5)CC4)cc3cc2c1` the entry was “inactive”. With `O=C(Nc1ccc(Cl)c(Cl)c1)Nc1nnc(NC2CCNCC2)s1` the entry was “inactive”. On to `O=S1(=O)N=C(Oc2cccc(Br)c2)c2ccccc21`, for which the Potency entry was “inactive”. For `O=C(O)c1ccc(CSc2nnc(-c3ccc([S+](=O)([O-])N4CCCC4)cc3)n2-c2ccccc2)cc1`, the Potency result is “inactive”. In the case of `CCn1cnc2c(Nc3cccc(Cl)c3)nc(C#N)nc21` it was “inactive”; in that of `CC(=O)NC(c1cc(F)c2cccnc2c1O)C(C)C` (stereo not given), “inactive”. With `COc1cc(-c2csc(N3CCC(C(N)=O)CC3)n2)cc(OC)c1OC` the entry was “inactive”. With `Cc1ccnc(NC(=S)N2CCc3cccc(C(F)(F)F)c3C2)c1` the entry was “inactive”.

Take `N#Cc1nc(Nc2cccc(Br)c2)nc(NC2CCCC2)n1`: the Potency entry was “inactive”. In the case of `O=C(Nc1ncc([S+](=O)([O-])N2CCOCC2)s1)c1cccc(Br)c1` it was “inactive”. With `O=C(Nc1ccc2ccccc2c1)Nc1nnc(-c2ccc(F)cc2)s1` the entry was “inactive”; with `S=C(NCCCc1cnc[nH]1)NCCCN(Cc1ccc(Cl)c(Cl)c1)c1ccccn1`, “inactive”. With `COc1cccc(C2c3c(ncn(-c4ccc(C#N)cc4)c3=N)Oc3ccc4ccccc4c32)c1` (stereo not given) the entry was “inactive”; with `Cc1cc(NS(=O)(=O)c2ccc(C(=O)NCc3ccc(Cl)c(Cl)c3)cc2)no1`, “inactive”; with `Cc1ccc(-c2ccc(=O)n(CC(=O)N(C)CCN(C)C)n2)cc1`, “inactive”. On to `COc1ccc(-c2ccc(NC(=O)c3cccs3)cn2)cc1`, for which the Potency entry was “inactive”. With `Cc1ccc(CNc2ccc(N3CCN(C(=O)OC(C)(C)C)CC3)cc2)cc1` the entry was “inactive”; with `O=C1CCc2cc(S(=O)(=O)Nc3ccc4c(c3)OCCO4)ccc2N1`, “inactive”. For `Cc1cc2c(s1)c1cnn(Cc3ccccc3Br)c(=O)c1n2C`, the Potency entry is “inactive”. With `CCN1CCN(C(=O)CCN(CC(C)C)c2nc(-c3cccs3)nc3ccccc23)CC1` the entry was “inactive”; with `Cc1ccc(C)c(SC2=NS(=O)(=O)c3ccccc32)c1`, “inactive”; with `Cc1ccc(NS(=O)(=O)c2ccc3c(c2)oc(=O)n3C)cc1C`, “inactive”. With `COc1ccc(COc2ccc(-c3nc4ccccc4[nH]3)cc2)cc1OC` the entry was “inactive”; with `CC(C)c1ccccc1-c1ncc(F)c(NC2(c3ccc(-c4cccnc4)cc3)CC2)n1`, “inactive”. With `COc1cc(N2C(=O)c3ccccc3C2=O)c2ncccc2c1`, the Potency result is “inactive”. In the case of `O=C(Nc1ccc(Cl)c(Cl)c1)Nc1cccc(-c2ccncc2)n1` it was “inactive”; in that of `O=C1CCc2cc(S(=O)(=O)Nc3ccc(-c4ccccc4)cc3)ccc2N1`, “inactive”; in that of `Cc1cnc(-c2ccccc2C(F)F)nc1NCC1CN(c2cnccn2)C1`, “inactive”.

`Cc1cc(NS(=O)(=O)Cc2ccc(NC(=O)Cc3ccc(Cl)c(Cl)c3)cc2)no1`: the Potency entry is “inactive”. In the case of `Cc1cncc(NC(=S)N2CCN(c3cccc(C(F)(F)F)c3)CC2)c1` it was “inactive”. In the case of `Cc1ccc(OCCn2c(CCNC(=O)C3CCCC3)nc3ccccc32)cc1` it was “inactive”; in that of `COc1cccc(CNc2ncnc3ccc(-c4c(C)noc4C)cc23)c1`, “inactive”; in that of `O=S(=O)(Nc1ccc2ccccc2c1)c1ccc(NCc2ccc(Br)cc2O)cc1`, “inactive”. With `Cc1cc(C)nc(NC(=S)N2CCN(c3nccc4occc34)CC2)c1`, the Potency result is “inactive”.

Take `COc1ccc(-c2cnc(N3CCC(C(N)=O)CC3)s2)cc1OC`: the Potency entry was “inactive”. With `Cc1cc2c(s1)c1cnn(Cc3ccc(Br)cc3)c(=O)c1n2C` the entry was “inactive”; with `COc1ccc(Cn2c(C)nnc2-c2cnn(C)c2N)cc1OC`, “inactive”. In the case of `Cc1ccc(Cl)cc1NS(=O)(=O)c1cc2c(cc1Cl)CCC(=O)N2` it was “inactive”; in that of `Cc1ccc(OCCn2c(CCNC(=O)c3ccc(C)cc3)nc3ccccc32)cc1`, “inactive”. With `COc1ccc(-c2nnc3n2N=C(c2ccc(OC)c(OC)c2)CS3)c(OC)c1` the entry was “inactive”.
